# Compounds without any hit were thinned out: in the full panel of roughly 83,000, 20% have a hit.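 Negative percent growth values reflect cell death: -40 means 40% of the cells present at the start died, and -100 means all died.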 Activity calls are given as the source filed them.
# System: OVCAR-5 ovarian
# Test: NCI-60 one-dose screen, 48 h (100 = growth as untreated, 0 = no growth, -100 = all killed)
# Conditions: 10 µM unless noted
# Experimental: Growth inhibition of the OVCAR-5 human tumor cell line is measured as a screen for anti-cancer activity. Cells are grown in 96 well plates and exposed to the test compound for 48 hours. Compounds are tested at a single concentration, which is 10^-5 M for most compounds. The reported endpoint is percent growth (GI% or GIPRCNT), where numbers from 0 - 100% represent growth inhibition, and numbers from -100% - 0 represent cell death. For example, a value of 40 represents 60% growth inhibition. A value of 0 means no net growth occurred over the course of the experiment. A value of -40 indicates 40% of cells at the beginning of the experiment died by the end of the experiment. A value of -100 means all cells are dead at the end of the experiment.
# NCI-60 Human Tumor Cell Lines Screen was performed using the standard one-dose NCI protocol, which is described in more detail at https://dtp.cancer.gov/discovery_development/nci-60/default.htm.
# Compounds with GIPRCNT values below 10 were considered active. Activity score was based on GIPRCNT using the following formula: […]
# Score is 0 for GIPRCNT values of 100 or above, 50 for GIPRCNT values of 0, and 100 for GIPRCNT values of -100.
row,SMILES,growth
1,COc1ncc2cc1NS(=O)(=O)c1cccc(c1)C(=O)NCC1=CC=C(S1)c1ncnc3c1SC2=C3C,-26.2% (active)
2,CN1CCN(Cc2ccc(NC(=O)c3cncc(C#Cc4cncc5[nH]ncc45)c3)cc2C(F)(F)F)CC1,4.44% (active)
3,Cc1cc(C)cc(Nc2ccc([N+](=O)[O-])c(NCCN3CCOCC3)n2)c1,52.9% (inactive)
4,CCNC(=O)Oc1ccc(/C(=C(/C)Cc2ccc(OC)cc2)c2ccc(OCCN3CCCC3)cc2)cc1,83.8% (inactive)
5,Cn1cc(-c2nonc2-c2c[nH]c3ccc(F)cc23)c2cc(Br)ccc21,58.7% (inactive)
6,Cc1ccccc1OCC(O)COc1ccccc1C,103% (inactive)
7,CC1(C)CCC(S(=O)(=O)c2ccc3c(c2)/C(=N\O)c2cc(S(=O)(=O)N4CCN(c5ccc(F)cc5O)CC4)ccc2-3)CC1,-69.3% (active)
8,COc1ccc2nc(SCC(=O)Nc3ccccc3C)[nH]c2c1,99.6% (inactive)
9,CCN=C1C=CC(=C(c2ccc(N(C)C)cc2)c2ccc(N(C)C)cc2)c2ccccc21,4.09% (active)
10,O=C(O)C1CN(c2cccc(Cl)c2)N(c2cccc(Cl)c2)C1=O (stereo not given),75.3% (inactive)
11,COc1ccc(C/C(C)=C(/c2ccc(OCCN3CCCCCC3)cc2)c2ccc(OC(=O)NCc3ccccc3)cc2)cc1,91.5% (inactive)
12,CCN(C(=O)N1CCN(c2cc3c(cc2F)c(=O)c(C(=O)O)cn3C2CC2)CC1)c1nc(-c2ccc(C)cc2)cs1,21.7% (inactive)
13,CC1CN=C(c2cccc(-c3ccc(-c4ccccc4)o3)c2)N1 (stereo not given),-5.49% (active)
14,Cn1cc(-c2csc(-c3cn(C)c4ccc(Br)cc34)n2)c2cnccc21,-67.3% (active)
15,COc1ccc2nc(Cl)c(/C=C/C(=O)c3ccc(NC(=O)CSc4nnc(-c5ccc(Cl)c(Cl)c5)n4-c4ccccc4)cc3)cc2c1,102% (inactive)
16,CCc1ccc(CCC(=O)Nc2ncc(Cc3ccc(Cl)cc3)s2)o1,52.1% (inactive)
17,Cc1ncc(C(=O)Nc2ccc(CN3CCN(C)CC3)c(C(F)(F)F)c2)cc1C#Cc1cnc(N)c2cnccc12,12.5% (inactive)
18,Cc1cccc(-n2c(C)nc3ccc(N4CCCNC4=O)cc3c2=O)c1,112% (inactive)
19,O=C1CCC(C(=O)NN(c2ccccc2)c2ccccc2)N1 (stereo not given),99.2% (inactive)
20,Nc1nc(C(=O)N/N=C/c2ccc(N3CCOCC3)cc2)nn1-c1ccc(S(N)(=O)=O)cc1,114% (inactive)

row,SMILES,growth
1,c1ccc2cc(Cn3c[n+](Cc4ccc5ccccc5c4)c4ccccc43)ccc2c1,22.3% (inactive)
2,C=CC(=O)N1CCN(c2ccc3cccc(NC(=O)c4cnc(C)cn4)c3n2)CC1,71.5% (inactive)
3,C#CCOc1ccc2ncnc(Nc3cccc(NC(=O)CCl)c3)c2c1,104% (inactive)
4,COc1ccc2c(c1)c(-c1nc(-c3cn(C)c4ncccc34)cs1)cn2CCO,76% (inactive)
5,Cn1c(O)c(C(/C=C/c2ccccc2)=Nc2ccccc2N)c(=O)n(C)c1=O,83.4% (inactive)
6,CCCCCCCCCCCCCCCCCCOc1ccccc1CC(=O)OCC[N+]1(C)CCOCC1,63.1% (inactive)
7,COc1ccc(C(C)=O)cc1S(N)(=O)=O,102% (inactive)
8,Cc1ccc(-c2cc(C(=O)N3N=C(c4ccc(N)cc4)CC3c3ccc(Cl)cc3)c3ccccc3n2)cc1 (stereo not given),75.2% (inactive)
9,Clc1ccc(-c2cn3ccsc3n2)c(Cl)c1Cl,88.5% (inactive)
10,O=C1c2cccnc2C(=O)c2c1c(C(=O)OCCCN1CCCCC1)c1ccccn21,-19.2% (active)
11,Cc1ccc(/C=C2\CN(C(=O)C(Cl)Cl)C/C(=C\c3ccc(C)cc3)C2=O)cc1,-44.6% (active)
12,Cc1ccc(C)c2c1C(O)(C#Cc1ccccc1)c1ccccc1C2(O)C#Cc1ccccc1 (stereo not given),81.3% (inactive)
13,Cc1c2ccccc2nc2c1ccc1cccnc12,83.5% (inactive)
14,COC(c1ccc2ccccc2c1)C(C)C(F)F (stereo not given),95.5% (inactive)
15,Cc1ccc2nc(Cl)c(Cn3nnnc3SCc3ccccc3)cc2c1,94.3% (inactive)
16,COc1ccc(C2=C/C(=C\c3ccc(Cl)cc3)C(=O)N2/N=C/c2ccc(Cl)cc2)cc1,103% (inactive)
17,Cc1ccc(/C=C/C(=O)c2ccc(NC(=O)CSc3nc4c([nH]3)c(=O)n(C)c(=O)n4C)cc2)c(C)c1,124% (inactive)
18,N#Cc1c(-c2ccccc2)c(C#N)c2c(C#N)c(N)nn2c1N,78% (inactive)
19,COc1cc(C#Cc2ccc(=O)oc2C#Cc2ccccc2)cc(OC)c1OC,75.8% (inactive)
20,O=C(CN1CCN(c2cc3c(cc2F)c(=O)c(C(=O)O)cn3C2CC2)CC1)N/N=C/c1ccncc1,98.2% (inactive)
